Results published in the supplement of paper PMC10849652.
Of roughly 7,900 targets only a part is listed; those with a hit were picked by preference. About 0.6% of all pairs of compound and target were hits.

Key:
Experiment in all cases: log2 fold change, soluble protein after heating vs DMSO (PISA); higher = thermal stabilisation; K562 cells, 10 uM, 30 min; active = over 0.2 and 3.5 SD of the protein, either way, in both replicates (recomputed)
[1] = compound: C1=CC=C(C=C1)[C@H](COC2=CC3=C(C=C2)NC(=O)N3)NC(=O)C4=CC=CN(C4=O)CC5=CC(=C(C=C5)F)F
Method in brief: (§1)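 Quantification of soluble protein used TMTpro 16plex LC-MS/MS, with channel sums equalised. Samples were the supernatant after 21,000xg for 90 min of pooled aliquots from K562 cells (2×10^6 cells/mL) treated with 10 μM compound for 30 min, heated for 3 min over 48°C-58°C, and extracted in PBS with 0.5% NP-40 at 4°C. Values, from duplicates, describe thermal stability against control samples on a log2 fold-change scale.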

[2] = compound: CC1=C(SC2=C1C(=N[C@H](C3=NN=C(N32)C)CC(=O)N)C4=CC=C(C=C4)Cl)C
Method in brief: as §1

[3] = compound: CC1=C2C(=CC=C1)N=C(N(C2=O)C3=CC=CC=C3C)CN4C=NC5=C(N=CN=C54)N
Method in brief: as §1

[4] = compound: Cc1sc2c(c1C)C(c1ccc(Cl)cc1)=N[C@@H](CC(=O)OC(C)(C)C)c1nnc(C)n1-2
Method in brief: as §1

[5] = compound: c1ccc([C@@H]2C[C@H]2NC2CCNCC2)cc1
Method in brief: as §1

Measured: log2 fold change

MED25 isoform 3 (UniProt Q71SY5)
inactive: [1] -0.12 | [2] 0.06 | [3] -0.14 | [4] -0.128 | [5] -0.257

KTN1 (UniProt Q86UP2)
UniProt Q86UP2, sequence (Q86UP2 whole entry, looked up): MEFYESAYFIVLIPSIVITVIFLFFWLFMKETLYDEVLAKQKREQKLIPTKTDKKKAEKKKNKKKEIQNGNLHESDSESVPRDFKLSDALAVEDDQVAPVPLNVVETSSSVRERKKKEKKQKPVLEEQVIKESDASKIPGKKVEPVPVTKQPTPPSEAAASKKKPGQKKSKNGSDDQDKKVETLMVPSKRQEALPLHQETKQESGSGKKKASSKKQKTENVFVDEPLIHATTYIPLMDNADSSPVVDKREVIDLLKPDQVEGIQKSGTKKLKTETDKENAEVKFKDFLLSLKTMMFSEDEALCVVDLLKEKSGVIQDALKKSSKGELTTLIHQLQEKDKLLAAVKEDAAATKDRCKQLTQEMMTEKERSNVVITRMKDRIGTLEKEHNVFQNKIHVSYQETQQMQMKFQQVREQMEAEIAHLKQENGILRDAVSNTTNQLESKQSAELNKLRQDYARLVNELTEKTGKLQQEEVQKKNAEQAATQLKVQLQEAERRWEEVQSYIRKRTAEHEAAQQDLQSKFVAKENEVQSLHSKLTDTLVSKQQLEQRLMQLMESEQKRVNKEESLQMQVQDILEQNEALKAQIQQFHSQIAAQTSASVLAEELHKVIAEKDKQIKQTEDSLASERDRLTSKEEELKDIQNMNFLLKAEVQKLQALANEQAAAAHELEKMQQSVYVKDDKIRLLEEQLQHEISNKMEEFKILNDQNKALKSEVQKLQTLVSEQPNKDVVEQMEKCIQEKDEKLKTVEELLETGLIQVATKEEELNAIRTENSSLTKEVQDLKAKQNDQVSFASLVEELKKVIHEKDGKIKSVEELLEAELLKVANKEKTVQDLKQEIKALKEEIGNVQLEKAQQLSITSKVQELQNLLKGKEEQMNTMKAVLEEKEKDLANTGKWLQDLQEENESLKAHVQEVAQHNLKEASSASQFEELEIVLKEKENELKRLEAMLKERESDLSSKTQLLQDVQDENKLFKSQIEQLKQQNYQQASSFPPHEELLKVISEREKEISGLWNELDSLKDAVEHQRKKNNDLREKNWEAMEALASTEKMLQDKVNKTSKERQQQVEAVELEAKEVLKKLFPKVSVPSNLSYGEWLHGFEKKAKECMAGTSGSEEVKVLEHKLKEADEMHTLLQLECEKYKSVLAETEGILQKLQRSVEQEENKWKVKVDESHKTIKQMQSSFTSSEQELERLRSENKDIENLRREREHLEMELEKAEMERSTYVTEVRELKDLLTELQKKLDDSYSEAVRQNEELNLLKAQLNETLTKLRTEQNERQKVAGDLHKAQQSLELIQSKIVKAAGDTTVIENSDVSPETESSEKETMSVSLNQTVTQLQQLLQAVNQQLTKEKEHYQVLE
inactive: [1] 0.005 | [2] -0.012 | [3] 0.019 | [4] 0.036 | [5] 0.001

ILK (UniProt Q13418)
UniProt Q13418, sequence (Q13418 whole entry, looked up): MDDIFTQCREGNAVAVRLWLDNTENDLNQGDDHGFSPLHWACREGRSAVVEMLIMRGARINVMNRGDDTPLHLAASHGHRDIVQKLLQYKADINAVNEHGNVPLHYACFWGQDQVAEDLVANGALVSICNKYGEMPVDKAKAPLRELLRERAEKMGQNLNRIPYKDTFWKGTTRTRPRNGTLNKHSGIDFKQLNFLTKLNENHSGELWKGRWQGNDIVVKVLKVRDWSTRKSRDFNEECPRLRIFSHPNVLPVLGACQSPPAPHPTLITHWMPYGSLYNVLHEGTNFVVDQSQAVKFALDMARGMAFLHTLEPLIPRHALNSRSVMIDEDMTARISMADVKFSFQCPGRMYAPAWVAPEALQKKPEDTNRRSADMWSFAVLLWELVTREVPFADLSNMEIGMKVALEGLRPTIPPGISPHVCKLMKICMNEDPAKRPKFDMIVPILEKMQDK
inactive: [1] -0.081 | [2] 0.017 | [3] 0.132 | [4] 0.053 | [5] -0.087

LPIN1 isoform 7 (UniProt Q14693)
UniProt Q14693, sequence (Q14693 whole entry, looked up): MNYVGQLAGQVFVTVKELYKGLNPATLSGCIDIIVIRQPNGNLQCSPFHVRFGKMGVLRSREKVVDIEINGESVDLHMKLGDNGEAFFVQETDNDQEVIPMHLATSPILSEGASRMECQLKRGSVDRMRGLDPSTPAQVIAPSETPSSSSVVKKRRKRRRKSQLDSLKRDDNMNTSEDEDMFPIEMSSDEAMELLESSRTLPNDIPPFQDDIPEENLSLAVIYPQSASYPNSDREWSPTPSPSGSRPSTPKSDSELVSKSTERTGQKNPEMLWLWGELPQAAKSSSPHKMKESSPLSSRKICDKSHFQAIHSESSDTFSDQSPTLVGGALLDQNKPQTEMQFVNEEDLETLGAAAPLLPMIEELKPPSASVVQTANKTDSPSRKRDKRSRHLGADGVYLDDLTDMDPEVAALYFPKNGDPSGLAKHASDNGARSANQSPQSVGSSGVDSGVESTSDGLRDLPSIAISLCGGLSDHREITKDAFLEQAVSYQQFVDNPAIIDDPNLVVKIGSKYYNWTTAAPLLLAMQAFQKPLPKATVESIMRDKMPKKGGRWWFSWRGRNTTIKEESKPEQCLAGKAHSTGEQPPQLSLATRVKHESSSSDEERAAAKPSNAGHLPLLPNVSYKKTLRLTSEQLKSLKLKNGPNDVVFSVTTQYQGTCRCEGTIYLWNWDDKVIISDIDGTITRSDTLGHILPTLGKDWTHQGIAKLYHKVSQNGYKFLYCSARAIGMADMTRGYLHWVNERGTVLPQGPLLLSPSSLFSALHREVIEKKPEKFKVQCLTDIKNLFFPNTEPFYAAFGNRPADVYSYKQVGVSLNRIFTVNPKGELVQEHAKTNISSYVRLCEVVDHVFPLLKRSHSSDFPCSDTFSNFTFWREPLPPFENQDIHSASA
inactive: [1] -0.071 | [2] 0.086 | [3] 0.071 | [4] 0.02 | [5] 0.023

KCTD10 (UniProt Q9H3F6)
UniProt Q9H3F6, sequence (Q9H3F6 whole entry, looked up): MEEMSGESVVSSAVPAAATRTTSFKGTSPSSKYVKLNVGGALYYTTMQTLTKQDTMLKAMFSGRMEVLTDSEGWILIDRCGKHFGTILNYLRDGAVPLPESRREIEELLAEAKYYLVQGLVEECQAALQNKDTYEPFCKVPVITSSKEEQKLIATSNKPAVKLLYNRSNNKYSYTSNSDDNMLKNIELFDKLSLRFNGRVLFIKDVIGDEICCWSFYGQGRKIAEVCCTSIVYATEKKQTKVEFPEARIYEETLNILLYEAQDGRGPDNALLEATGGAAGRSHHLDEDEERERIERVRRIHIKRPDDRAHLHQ
inactive: [1] -0.014 | [2] -0.009 | [3] 0.007 | [4] -0.01 | [5] 0.03

MARCKSL1 (UniProt P49006)
UniProt P49006, sequence (P49006 whole entry, looked up): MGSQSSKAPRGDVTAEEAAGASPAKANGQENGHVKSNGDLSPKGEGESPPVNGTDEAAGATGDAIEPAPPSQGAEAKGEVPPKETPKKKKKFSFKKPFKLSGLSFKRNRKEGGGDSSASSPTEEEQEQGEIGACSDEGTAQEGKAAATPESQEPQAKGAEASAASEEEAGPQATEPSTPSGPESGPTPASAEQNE
inactive: [1] -0.052 | [2] 0.029 | [3] -0.032 | [4] -0.008 | [5] 0.011

MEPCE (UniProt Q7L2J0)
UniProt Q7L2J0, sequence (Q7L2J0 whole entry, looked up): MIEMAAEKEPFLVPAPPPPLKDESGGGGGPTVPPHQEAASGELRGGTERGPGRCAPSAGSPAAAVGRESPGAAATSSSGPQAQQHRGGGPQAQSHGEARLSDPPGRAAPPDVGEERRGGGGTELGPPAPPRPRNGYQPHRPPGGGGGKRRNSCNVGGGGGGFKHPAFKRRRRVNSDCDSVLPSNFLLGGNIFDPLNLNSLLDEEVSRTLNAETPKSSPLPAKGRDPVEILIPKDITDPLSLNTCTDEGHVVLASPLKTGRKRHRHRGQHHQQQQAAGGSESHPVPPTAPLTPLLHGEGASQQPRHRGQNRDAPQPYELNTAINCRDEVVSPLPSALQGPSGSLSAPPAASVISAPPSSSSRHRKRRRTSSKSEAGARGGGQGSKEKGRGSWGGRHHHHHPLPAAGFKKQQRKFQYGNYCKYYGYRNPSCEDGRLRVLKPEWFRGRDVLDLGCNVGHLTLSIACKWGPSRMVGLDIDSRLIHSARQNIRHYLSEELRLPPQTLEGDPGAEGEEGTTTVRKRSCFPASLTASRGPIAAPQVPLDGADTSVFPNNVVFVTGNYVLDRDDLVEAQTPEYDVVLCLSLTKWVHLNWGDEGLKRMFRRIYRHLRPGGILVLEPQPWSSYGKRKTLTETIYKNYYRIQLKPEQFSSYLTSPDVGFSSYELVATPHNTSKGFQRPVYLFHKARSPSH
inactive: [1] 0.017 | [2] 0.001 | [3] 0.064 | [4] 0.028 | [5] 0.008

IGF2BP2 (UniProt Q9Y6M1)
UniProt Q9Y6M1, sequence (Q9Y6M1 whole entry, looked up): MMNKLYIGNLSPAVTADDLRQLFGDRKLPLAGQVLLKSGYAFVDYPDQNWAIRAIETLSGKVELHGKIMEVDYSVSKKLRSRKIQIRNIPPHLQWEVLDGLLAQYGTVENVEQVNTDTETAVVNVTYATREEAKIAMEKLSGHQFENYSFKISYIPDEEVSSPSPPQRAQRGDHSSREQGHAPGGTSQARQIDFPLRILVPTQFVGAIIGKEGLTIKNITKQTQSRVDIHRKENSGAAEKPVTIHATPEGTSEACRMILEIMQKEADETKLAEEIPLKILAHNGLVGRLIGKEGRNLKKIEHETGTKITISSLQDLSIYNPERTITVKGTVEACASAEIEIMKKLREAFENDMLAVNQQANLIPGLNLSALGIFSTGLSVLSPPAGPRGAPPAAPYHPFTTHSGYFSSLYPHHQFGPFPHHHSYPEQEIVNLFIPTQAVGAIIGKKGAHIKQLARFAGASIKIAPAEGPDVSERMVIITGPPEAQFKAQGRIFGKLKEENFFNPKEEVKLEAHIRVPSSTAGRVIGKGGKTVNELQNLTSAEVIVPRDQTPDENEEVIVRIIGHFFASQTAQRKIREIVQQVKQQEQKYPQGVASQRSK
inactive: [1] 0.122 | [2] -0.271 | [3] -0.038 | [4] 0.25 | [5] 0.019

IRF3 (UniProt Q14653)
UniProt Q14653, sequence (Q14653 whole entry, looked up): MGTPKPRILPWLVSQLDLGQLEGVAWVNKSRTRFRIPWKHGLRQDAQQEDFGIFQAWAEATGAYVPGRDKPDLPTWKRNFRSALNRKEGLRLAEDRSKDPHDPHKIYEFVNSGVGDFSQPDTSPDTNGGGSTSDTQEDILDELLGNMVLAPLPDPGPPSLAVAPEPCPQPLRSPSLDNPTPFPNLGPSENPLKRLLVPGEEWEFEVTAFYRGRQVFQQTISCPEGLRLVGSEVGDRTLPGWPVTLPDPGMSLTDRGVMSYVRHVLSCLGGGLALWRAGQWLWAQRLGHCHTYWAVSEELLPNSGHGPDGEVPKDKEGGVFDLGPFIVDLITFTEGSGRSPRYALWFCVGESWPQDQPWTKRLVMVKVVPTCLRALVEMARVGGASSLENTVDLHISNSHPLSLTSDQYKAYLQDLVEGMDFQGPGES
inactive: [1] -0.049 | [2] 0.123 | [3] 0.015 | [4] -0.007 | [5] -0.01
